# Results published in the supplement of paper PMC8728848.
# The sample as a whole holds a higher share of the strongest signals than the screen did.
# B1: NPA (Narcissus pseudonarcissus), C0HM45 (protein)
# chain: DNILYSGETLSPGEFLNNGRYVFIMQEDCNLVLYDVDKPIWATNTGGLDRRCHLSMQSDGNLVVYSPRNNPIWASNTGGENGNYVCVLQKDRNVVIYGTARWATGTNIH
# How the values were obtained:
# Experiment in all cases: glycan array binding signal (z-score within array); higher = stronger binding
# Settings in all cases: glycan notation: IUPAC condensed, linker removed
# [1] = biological target: Fuc(a1-2)Gal(b1-3)GlcNAc(b1-3)[Fuc(a1-2)Gal(b1-3)GlcNAc(b1-6)]GalNAc
# Procedure, shortened: (§1)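 Glycan array data came from 3228 arrays in the Consortium for Functional Glycomics database, and only arrays with an available protein sequence were kept. Glycan names were put into IUPAC-condensed notation, and columns mapping to the same glycan were averaged. The binding signal is a within-array Z-score, averaged across arrays of one protein sequence run at different concentrations or buffers and across linkers. A negative Z-score can be read as non-binding.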
# [2] = biological target: Fuc(a1-2)Gal(b1-3)GlcNAc(b1-3)[Neu5Ac(a2-6)Gal(b1-4)GlcNAc(b1-6)]Gal(b1-4)Glc
# Procedure, shortened: as §1
# [3] = biological target: Fuc(a1-2)[Gal(a1-3)]Gal(b1-4)GlcNAc
# Procedure, shortened: as §1
# [4] = biological target: Fuc(a1-2)[Gal(a1-3)]Gal(b1-4)GlcNAc(b1-2)Man
# Procedure, shortened: as §1
# [5] = biological target: Fuc(a1-3)[Gal(b1-4)]GlcNAc(b1-2)Man
# Procedure, shortened: as §1
# Gal(a1-3)Gal(b1-3)GlcNAc = biological target: Gal(a1-3)Gal(b1-3)GlcNAc
# Procedure, shortened: as §1
# [6] = biological target: Gal(a1-3)Gal(b1-4)GlcNAc(b1-2)Man(a1-3)[Gal(a1-3)Gal(b1-4)GlcNAc(b1-2)Man(a1-6)]Man(b1-4)GlcNAc(b1-4)GlcNAc
# Procedure, shortened: as §1
# [7] = biological target: Gal(a1-3)Gal(b1-4)[Fuc(a1-3)]GlcNAc(b1-2)Man(a1-3)[Gal(a1-3)Gal(b1-4)[Fuc(a1-3)]GlcNAc(b1-2)Man(a1-6)]Man(b1-4)GlcNAc(b1-4)GlcNAc
# Procedure, shortened: as §1
# Gal(a1-6)Glc = biological target: Gal(a1-6)Glc
# Procedure, shortened: as §1
# [8] = biological target: Gal(b1-3)GalNAc(b1-3)Gal(a1-4)Gal(b1-4)Glc
# Procedure, shortened: as §1
# [9] = biological target: Gal(b1-3)GlcNAc(b1-3)Gal(b1-3)GlcNAc
# Procedure, shortened: as §1
# [10] = biological target: Gal(b1-3)GlcNAc(b1-6)GalNAc
# Procedure, shortened: as §1
# [11] = biological target: Gal(b1-3)GlcNAc(b1-6)[Gal(b1-3)]GalNAc
# Procedure, shortened: as §1
# [12] = biological target: Gal(b1-4)GlcNAc(b1-2)Man(a1-3)[Gal(b1-4)GlcNAc(b1-2)Man(a1-6)]Man(b1-4)GlcNAc(b1-4)GlcNAc
# Procedure, shortened: as §1
# [13] = biological target: Gal(b1-4)GlcNAc(b1-2)Man(a1-3)[Gal(b1-4)GlcNAc(b1-2)Man(a1-6)][Gal(b1-4)GlcNAc(b1-4)]Man(b1-4)GlcNAc(b1-4)[Fuc(a1-6)]GlcNAc
# Procedure, shortened: as §1
# [14] = biological target: Gal(b1-4)GlcNAc(b1-2)Man(a1-3)[Man(a1-6)]Man(b1-4)GlcNAc(b1-4)GlcNAc
# Procedure, shortened: as §1
# [15] = biological target: Gal(b1-4)GlcNAc(b1-2)Man(a1-6)[Man(a1-3)]Man(b1-4)GlcNAc(b1-4)GlcNAc
# Procedure, shortened: as §1
# [16] = biological target: Gal(b1-4)GlcNAc(b1-2)[Gal(b1-4)GlcNAc(b1-6)]Man(a1-6)[GlcNAc(b1-4)][Gal(b1-4)GlcNAc(b1-2)[Gal(b1-4)GlcNAc(b1-4)]Man(a1-3)]Man(b1-4)GlcNAc(b1-4)[Fuc(a1-6)]GlcNAc
# Procedure, shortened: as §1
# [17] = biological target: Gal(b1-4)GlcNAc(b1-3)Gal(b1-4)GlcNAc(b1-2)Man(a1-3)[Gal(b1-4)GlcNAc(b1-3)Gal(b1-4)GlcNAc(b1-2)Man(a1-6)]Man(b1-4)GlcNAc(b1-4)GlcNAc
# Procedure, shortened: as §1
# [18] = biological target: Gal(b1-4)GlcNAc(b1-3)Gal(b1-4)GlcNAc(b1-2)[Gal(b1-4)GlcNAc(b1-3)Gal(b1-4)GlcNAc(b1-6)]Man(a1-6)[Gal(b1-4)GlcNAc(b1-3)Gal(b1-4)GlcNAc(b1-2)Man(a1-3)]Man(b1-4)GlcNAc(b1-4)GlcNAc
# Procedure, shortened: as §1
# [19] = biological target: Gal(b1-4)GlcNAc(b1-3)Gal(b1-4)[Fuc(a1-3)]GlcNAc(b1-3)Gal(b1-4)[Fuc(a1-3)]GlcNAc
# Procedure, shortened: as §1
# [20] = biological target: Gal(b1-4)GlcNAc(b1-3)[Gal(b1-4)GlcNAc(b1-6)]GalNAc
# Procedure, shortened: as §1
# [21] = biological target: Gal(b1-4)GlcNAc(b1-6)[Gal(b1-4)GlcNAc(b1-3)]GalNAc
# Procedure, shortened: as §1
# GalNAc(b1-3)GalNAc = biological target: GalNAc(b1-3)GalNAc
# Procedure, shortened: as §1
# GalNAc(b1-4)Gal(b1-4)Glc = biological target: GalNAc(b1-4)Gal(b1-4)Glc
# Procedure, shortened: as §1
# [22] = biological target: Glc(a1-4)Glc(a1-4)Glc(a1-4)Glc
# Procedure, shortened: as §1
# Glc(b1-4)Glc = biological target: Glc(b1-4)Glc
# Procedure, shortened: as §1
# GlcA(b1-3)Gal = biological target: GlcA(b1-3)Gal
# Procedure, shortened: as §1
# [23] = biological target: GlcNAc(a1-4)Gal(b1-3)GlcNAc
# Procedure, shortened: as §1
# [24] = biological target: GlcNAc(b1-2)[GlcNAc(b1-4)]Man(a1-3)[GlcNAc(b1-2)Man(a1-6)]Man(b1-4)GlcNAc(b1-4)GlcNAc
# Procedure, shortened: as §1
# [25] = biological target: GlcNAc(b1-3)[GlcNAc(b1-6)]GalNAc
# Procedure, shortened: as §1
# [26] = biological target: GlcNAc(b1-4)GlcNAc(b1-4)GlcNAc
# Procedure, shortened: as §1
# [27] = biological target: GlcNAc(b1-4)[GlcNAc(b1-6)]GalNAc
# Procedure, shortened: as §1
# [28] = biological target: Man(a1-2)Man(a1-2)Man(a1-3)Man
# Procedure, shortened: as §1
# [29] = biological target: Man(a1-2)Man(a1-3)[Man(a1-2)Man(a1-6)]Man(a1-6)[Man(a1-2)Man(a1-2)Man(a1-3)]Man(b1-4)GlcNAc(b1-4)GlcNAc
# Procedure, shortened: as §1
# [30] = biological target: Man(a1-2)Man(a1-3)[Man(a1-6)]Man(a1-6)[Man(a1-2)Man(a1-3)]Man(b1-4)GlcNAc(b1-4)GlcNAc
# Procedure, shortened: as §1
# [31] = biological target: Man(a1-2)Man(a1-6)[Man(a1-3)]Man(a1-6)[Man(a1-2)Man(a1-2)Man(a1-3)]Man(b1-4)GlcNAc(b1-4)GlcNAc
# Procedure, shortened: as §1
# Man(a1-3)[Man(a1-6)]Man = biological target: Man(a1-3)[Man(a1-6)]Man
# Procedure, shortened: as §1
# [32] = biological target: Man(a1-3)[Man(a1-6)]Man(a1-6)[Man(a1-2)Man(a1-3)]Man(b1-4)GlcNAc(b1-4)GlcNAc
# Procedure, shortened: as §1
# [33] = biological target: Man(a1-3)[Man(a1-6)]Man(a1-6)[Man(a1-3)]Man
# Procedure, shortened: as §1
# [34] = biological target: Man(a1-3)[Man(a1-6)]Man(a1-6)[Man(a1-3)]Man(b1-4)GlcNAc(b1-4)GlcNAc
# Procedure, shortened: as §1
# [35] = biological target: Man(a1-3)[Man(a1-6)]Man(b1-4)GlcNAc(b1-4)GlcNAc
# Procedure, shortened: as §1
# [36] = biological target: Man(a1-3)[Man(a1-6)]Man(b1-4)GlcNAc(b1-4)[Fuc(a1-6)]GlcNAc
# Procedure, shortened: as §1
# Man(b1-4)GlcNAc = biological target: Man(b1-4)GlcNAc
# Procedure, shortened: as §1
# [37] = biological target: Neu5Ac(a2-3)Gal(b1-3)GlcNAc(b1-2)Man
# Procedure, shortened: as §1
# [38] = biological target: Neu5Ac(a2-3)Gal(b1-3)GlcNAc(b1-3)Gal(b1-4)GlcNAc
# Procedure, shortened: as §1
# [39] = biological target: Neu5Ac(a2-3)Gal(b1-3)GlcNAc(b1-3)GalNAc
# Procedure, shortened: as §1
# [40] = biological target: Neu5Ac(a2-3)Gal(b1-3)GlcNAc6S
# Procedure, shortened: as §1
# [41] = biological target: Neu5Ac(a2-3)Gal(b1-4)GlcNAc
# Procedure, shortened: as §1
# [42] = biological target: Neu5Ac(a2-3)Gal(b1-4)GlcNAc(b1-3)Gal(b1-4)GlcNAc(b1-3)Gal(b1-4)GlcNAc
# Procedure, shortened: as §1
# [43] = biological target: Neu5Ac(a2-3)Gal(b1-4)[Fuc(a1-3)]GlcNAc(b1-3)Gal
# Procedure, shortened: as §1
# [44] = biological target: Neu5Ac(a2-3)Gal6S(b1-4)[Fuc(a1-3)]GlcNAc
# Procedure, shortened: as §1
# [45] = biological target: Neu5Ac(a2-6)Gal(b1-3)GlcNAc(b1-3)[Gal(b1-4)GlcNAc(b1-6)]Gal(b1-4)Glc
# Procedure, shortened: as §1
# [46] = biological target: Neu5Ac(a2-6)Gal(b1-4)GlcNAc(b1-2)Man(a1-6)[Man(a1-3)]Man(b1-4)GlcNAc(b1-4)GlcNAc
# Procedure, shortened: as §1
# [47] = biological target: Neu5Ac(a2-8)Neu5Ac(a2-8)Neu5Ac
# Procedure, shortened: as §1
# [48] = biological target: Neu5Ac(b2-6)Gal(b1-4)GlcNAc
# Procedure, shortened: as §1
# [49] = biological target: Neu5Gc(a2-8)Neu5Gc(a2-3)Gal(b1-4)GlcNAc(b1-3)Gal(b1-4)GlcNAc
# Procedure, shortened: as §1
binder,measurement,setting,value
B1,glycan array binding signal (z-score),[1],-0.124
same,glycan array binding signal (z-score),[2],-0.142
same,glycan array binding signal (z-score),[3],-0.152
same,glycan array binding signal (z-score),[4],-0.132
same,glycan array binding signal (z-score),[5],-0.131
same,glycan array binding signal (z-score),Gal(a1-3)Gal(b1-3)GlcNAc,-0.133
same,glycan array binding signal (z-score),[6],2.1
same,glycan array binding signal (z-score),[7],-0.056
same,glycan array binding signal (z-score),Gal(a1-6)Glc,-0.147
same,glycan array binding signal (z-score),[8],-0.135
same,glycan array binding signal (z-score),[9],-0.148
same,glycan array binding signal (z-score),[10],-0.144
same,glycan array binding signal (z-score),[11],-0.051
same,glycan array binding signal (z-score),[12],0.602
same,glycan array binding signal (z-score),[13],-0.143
same,glycan array binding signal (z-score),[14],1.71
same,glycan array binding signal (z-score),[15],3.12
same,glycan array binding signal (z-score),[16],-0.141
same,glycan array binding signal (z-score),[17],0.034
same,glycan array binding signal (z-score),[18],-0.104
same,glycan array binding signal (z-score),[19],-0.144
same,glycan array binding signal (z-score),[20],-0.201
same,glycan array binding signal (z-score),[21],-0.141
same,glycan array binding signal (z-score),GalNAc(b1-3)GalNAc,-0.153
same,glycan array binding signal (z-score),GalNAc(b1-4)Gal(b1-4)Glc,-0.129
same,glycan array binding signal (z-score),[22],-0.139
same,glycan array binding signal (z-score),Glc(b1-4)Glc,-0.152
same,glycan array binding signal (z-score),GlcA(b1-3)Gal,-0.148
same,glycan array binding signal (z-score),[23],-0.152
same,glycan array binding signal (z-score),[24],-0.076
same,glycan array binding signal (z-score),[25],-0.147
same,glycan array binding signal (z-score),[26],-0.122
same,glycan array binding signal (z-score),[27],-0.146
same,glycan array binding signal (z-score),[28],0.268
same,glycan array binding signal (z-score),[29],0.144
same,glycan array binding signal (z-score),[30],2.38
same,glycan array binding signal (z-score),[31],1.83
same,glycan array binding signal (z-score),Man(a1-3)[Man(a1-6)]Man,5.21
same,glycan array binding signal (z-score),[32],5.6
same,glycan array binding signal (z-score),[33],2.47
same,glycan array binding signal (z-score),[34],5.37
same,glycan array binding signal (z-score),[35],10.1
same,glycan array binding signal (z-score),[36],5.34
same,glycan array binding signal (z-score),Man(b1-4)GlcNAc,-0.151
same,glycan array binding signal (z-score),[37],-0.122
same,glycan array binding signal (z-score),[38],-0.153
same,glycan array binding signal (z-score),[39],-0.14
same,glycan array binding signal (z-score),[40],-0.124
same,glycan array binding signal (z-score),[41],-0.154
same,glycan array binding signal (z-score),[42],-0.151
same,glycan array binding signal (z-score),[43],-0.162
same,glycan array binding signal (z-score),[44],-0.158
same,glycan array binding signal (z-score),[45],-0.144
same,glycan array binding signal (z-score),[46],3.41
same,glycan array binding signal (z-score),[47],-0.156
same,glycan array binding signal (z-score),[48],-0.154
same,glycan array binding signal (z-score),[49],-0.146
